# Results reported in PubChem BioAssay (Tox21).
# Results filed as inconclusive are left out. Values without a mark were called inactive. The source made the active and inactive calls. Calls come from the whole dose curve; as a rule, active = well fitted cell-killing curve with a large enough effect in the repeat runs; inconclusive = weak or mixed curves, or effect the other way; inactive = flat fitted curve, though single readings scatter.
# Test: qHTS assay to identify small molecule antagonists of the retinoid acid receptor (RAR) signaling pathway - cell viability counter screen (AID 1159551); note: nearly all actives have a fitted effect of over 35% in size
# Details: C3RL4 cells viability, ATP luminescence (CellTiter-Glo), 6 h; series mostly up to 92.4 µM; activity change, negative = cytotoxicity: at the top concentration
# Summary of the method: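 Cells (C3RL4) are plated, incubated overnight, dosed with compound in DMSO, then given retinol at 1 uM final. After 6 h at 37 C, CellTiter-Glo is added and luminescence read following 30 min at room temperature.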
# % is set by controls: 0 for no effect and ±100 for the full control effect; potency is the fitted concentration of half-maximal effect.
Compound,"activity change, negative = cytotoxicity",Potency
CCOCn1c(-c2ccc(Cl)cc2)c(C#N)c(Br)c1C(F)(F)F,-9.7%,
N#CNC#N,3.35%,
CCCCCCCCCCCCCN1CC(C)OC(C)C1 (stereo unspecified),2.86%,
C[C@H]1CC[C@@H]2[C@@H](C)[C@H]3[C@H](C[C@H]4[C@@H]5CC=C6CC(O[C@@H]7O[C@H](CO)[C@H](O)[C@H](O[C@@H]8O[C@H](CO)[C@@H](O)[C@H](O)[C@H]8O)[C@H]7O[C@H]7O[C@@H](C)[C@H](O)[C@@H](O)[C@H]7O)CC[C@]6(C)[C@H]5CC[C@]34C)N2C1 (stereo partly specified),,25.1 µM (active)
Clc1ccc(CCC(Cn2ccnc2)Sc2c(Cl)cccc2Cl)cc1 (stereo unspecified),0.595% [at 42.5 µM],
O=[N+]([O-])c1c2ccccc2cc2ccccc12,-0.04%,
Nc1ccccc1C(=O)Oc1ccc2ccccc2c1,-0.767%,
BrC(Br)Br,0.694%,
CC(C)[C@H](C(=O)OC(C#N)c1cccc(Oc2ccccc2)c1)c1ccc(OC(F)F)cc1 (stereo partly specified),-2.14%,
C[C@@H]1O[C@@H](O[C@H]2C[C@@H](O)[C@]3(CO)[C@H]4[C@H](O)C[C@]5(C)[C@@H](C6=CC(=O)OC6)CC[C@]5(O)[C@@H]4CC[C@]3(O)C2)[C@H](O)[C@H](O)[C@H]1O,,inactive
CC(C)(C)OO,2.17%,
O=C1NCN(c2ccccc2)C12CCN(CC1COc3ccccc3O1)CC2 (stereo unspecified),-2.8% [at 42.5 µM],
ClC(Cl)=C(c1ccc(Cl)cc1)c1ccc(Cl)cc1,,inactive
CC(=O)Nc1ccc2c(c1)Cc1ccccc1-2,0.287%,
ClC1=C(Cl)C2(Cl)C3C(Cl)C=CC3C1(Cl)C2(Cl)Cl (stereo unspecified),,inactive
CC(C)CCCCCOC(=O)c1ccccc1C(=O)OCCCCCC(C)C,-0.702%,
